Inconclusive results are not listed. Unmarked numbers belong to inactive results. Active and inactive are the calls of the source. The call rests on the fitted dose curve; in most records, active means well fitted inhibition curve with a large enough effect; inconclusive means small, poorly fitted or top-dose-only effect; inactive means flat fitted curve, though single readings scatter.
Biological target: Luciferin 4-monooxygenase (Photinus pyralis) (UniProt P08659)
Experiment: Biochemical firefly luciferase enzyme assay for NPC (AID 624030); further: nearly all actives have a fitted effect of over 70% in size;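 on activity change, negative = inhibition: 0% = DMSO and -100% = full luciferase inhibition by PTC124 control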
Settings: purified P. pyralis luciferase, luminescence, 5 min; series mostly up to 58.6 µM; activity change, negative = inhibition: at the top concentration
Excerpt: Charcot-Marie-Tooth-Association [CMTA] National Center for Advancing Translational Sciences [NCATS] Charcot-Marie-Tooth (CMT) disease was first characterized by Jean-Martin Charcot and Pierre Marie in France and, independently, by Howard Henry Tooth in England in 1886. CMT is one of the most common inherited neurological diseases, affecting approximately 1 in 2,500 Americans. […] The most prevalent type of CMT is known as CMT1A and caused by a duplication of the PMP22 gene which leads to over-expression of this protein. PMP22 is a glycosylated intrinsic membrane protein accounting for 2-5% of the myelin protein content, and its over-expression results in demyelination and subsequently axonal loss. A pair of cellular transcription-based assays was developed in the S16 rat Schwann cell lines (Hai, M., et al., 2002) stably transfected with orthogonal reporters - firefly luciferase (Fluc) and beta-lactamase (beta-Lac) - whose expression is driven by an intronic regulatory element of the PMP22 gene (Jones, E.A., et al., 2011) to recapitulate endogenous expression of PMP22. A comprehensive library of approved drugs, the NCGC Pharmaceutical Collection (Huang, R., et al., 2011), was screened in the cross-validating platform of the orthogonal reporter assays to identify drug modulators inhibitory towards PMP22 expression. A set of counter-screens was devised to address non-specific activity of the library. An ATP-dependent CellTiter-Glo assay (developed by Promega Corp) was utilized to control cell viability. In addition, biochemical Fluc enzyme assay was performed to assess direct inhibition of the Fluc enzymatic activity. References Hai, M., Muja, N., DeVries, G.H., Quarles, R.H. and Patel, P.I. Comparative analysis of Schwann cell lines as model systems for myelin gene transcription studies. J Neurosci Res, 2002. 69(4): pp 497-508 Huang, R., Southall, N., Wang, Y., Yasgar A., Shinn P., Jadhav, A. , Nguyen, D.-T. and Austin, C.P., The NCGC pharmaceutical collection: a comprehensive resource of clinically approved drugs enabling repurposing and chemical genomics. Sci Transl Med, 2011. 3(80): p. 80ps16.
Compounds were transferred to the plates in 23nl, and one microliter/well luciferase enzyme-buffer solution (10 nM P. pyralis luciferase and 50 mM Tris Acetate final concentrations) was dispensed yielding a final reaction volume of […]. Luciferase luminescence was measured by a ViewLux plate reader within 5 minutes of enzyme-buffer addition. The % activity was determined by normalizing to the average readings of PTC124 (a positive control) relative to DMSO (0% Activity). The concentration-effect curves were then classified based on curve quality (r2), response magnitude and degree of measured activity.
Potency means the concentration at half of the fitted maximal effect.

Chain of Luciferin 4-monooxygenase (Photinus pyralis) (P08659 whole entry, looked up): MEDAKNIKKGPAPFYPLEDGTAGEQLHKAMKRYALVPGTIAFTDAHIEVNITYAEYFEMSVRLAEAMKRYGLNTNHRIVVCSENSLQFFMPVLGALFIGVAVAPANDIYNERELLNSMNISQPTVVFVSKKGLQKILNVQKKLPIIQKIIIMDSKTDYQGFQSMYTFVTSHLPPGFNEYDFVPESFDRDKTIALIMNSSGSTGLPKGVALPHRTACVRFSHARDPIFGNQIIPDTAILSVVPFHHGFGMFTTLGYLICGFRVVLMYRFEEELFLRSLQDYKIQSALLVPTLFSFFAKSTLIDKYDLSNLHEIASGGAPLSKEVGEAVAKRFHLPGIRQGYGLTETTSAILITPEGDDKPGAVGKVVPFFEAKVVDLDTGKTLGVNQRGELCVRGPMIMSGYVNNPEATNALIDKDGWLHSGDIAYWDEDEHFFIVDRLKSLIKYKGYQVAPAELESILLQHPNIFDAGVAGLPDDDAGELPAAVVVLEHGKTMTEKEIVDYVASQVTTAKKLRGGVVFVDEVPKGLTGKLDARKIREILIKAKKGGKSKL

Point of comparison: `C[C@H](N)C(=O)N[C@@H](C)P(=O)(O)O`, “activity change, negative = inhibition” value 3.5%. Against it:
- CCN(CC)CCOc1ccccc1OC — lower, 2.55%
- CC1CCCCN1CCCOC(=O)c1ccccc1 (stereo not given) — lower, -1.38%
- c1ccc(-n2cnnn2)cc1 — lower, -0.801%
- CN(C)CCCSc1ccccc1NC(=O)/C=C/c1ccccc1 — lower, -6.5%
- O=C(O)[C@H]1C(=CCO)O[C@H]2CC(=O)N12 — lower, 1.69%
- CCC(C)[C@@H](N)C(=O)O (stereo not given in full) — lower, 1.09%
- O=C(O)CCCC/C=C(\c1ccccc1)c1cccnc1 — lower, 0.764%
- CC(=O)[O][Al][O]C(C)=O — lower, -0.221%
- CC(=O)Nc1c(I)c(C(=O)O)c(I)c(N(C)C(C)=O)c1I — lower, -6.24%
- CCCC(=O)O — lower, -0.408%
- C#C[C@]1(O)CC[C@@H]2[C@H]3CCC4=CC(=O)CC[C@H]4[C@H]3C(=C)C[C@@]21CC — lower, -5.71%
- Cc1ccc(S(=O)(=O)O)cc1C — lower, -0.677%
- CC(C)=CCC/C(C)=C/C=C/C(C)=C/C=C/C(C)=C/C=C/C=C(C)/C=C/C=C(C)/C=C/C=C(\C)CCC=C(C)C — higher, 5.59%
- C[N+]1(C)[C@@H]2CC(OC(=O)C(O)(c3cccs3)c3cccs3)C[C@H]1[C@@H]1O[C@@H]12 (stereo not given in full) — lower, 1.45%
- O=C(O)C1=C(CSc2nnnn2CS(=O)(=O)O)CS[C@@H]2[C@H](NC(=O)[C@H](O)c3ccccc3)C(=O)N12 — higher, 9.53%
- Nc1ncnc2c1ncn2[C@H]1CC[C@@H](CO)O1 — lower, -0.127%
- CCC(O)c1ccccc1 (stereo not given) — lower, 0.0194%
- N=C(N)c1ccc(/C=C/c2ccc(C(=N)N)cc2O)cc1 — higher, 10.1%
- O=C(CCCCCCCCCCCCC1CCCC1)Nc1ccc(S(=O)(=O)c2ccc(NC(=O)CCCCCCCCCCCCC3CCCC3)cc2)cc1 — lower, 0.757%
- OCCOCCOCCO — lower, 0.15%
- O=P(O)(O)OP(=O)(O)OP(=O)(O)O — lower, 0.682%
- O=c1[nH]c(=O)n([C@H]2C[C@H](O)[C@@H](CO)O2)cc1/C=C/Br — lower, -0.444%
- CC[C@H]1OC(=O)[C@H](C)[C@@H](O[C@H]2C[C@@](C)(OC)[C@@H](O)[C@H](C)O2)[C@H](C)[C@@H](O[C@@H]2O[C@H](C)C[C@H](N(C)C)[C@H]2O)[C@](C)(O)C[C@@H](C)CN(C)[C@H](C)[C@@H](O)[C@]1(C)O — lower, 0.155%
- O=C(O[C@H]1CN2CCC1CC2)N1CCc2ccccc2[C@@H]1c1ccccc1 — higher, 4.62%
- CSCCC(N)C(=O)O (stereo not given) — higher, 4.72%
- CC(C)NCC(O)COc1ccccc1-n1cccc1 (stereo not given) — lower, 2.49%
- NCC[C@H](O)C(=O)N[C@@H]1C[C@H](N)[C@@H](O[C@H]2O[C@H](CN)CC[C@H]2N)[C@H](O)[C@H]1O[C@H]1O[C@H](CO)[C@@H](O)[C@H](N)[C@H]1O — lower, 0.749%
- CC(=O)NCCCS(=O)(=O)O — lower, -2.01%
- CC(C)CCC[C@@H](C)[C@H]1CC[C@H]2[C@@H]3CC=C4C[C@@H](O)CC[C@]4(C)[C@H]3CC[C@]12C — lower, 1.57%
- OCC1(CO)COC(C(Cl)(Cl)Cl)OC1 — lower, 1.17%
- C=CC(=O)O — lower, 1.02%
- CC(CCc1ccc(O)cc1)NCC(O)c1ccc(O)cc1 (stereo not given) — higher, 5.9%
- CCOc1cc(-c2nccc3cc(OC)c(OC)cc23)cc(OCC)c1OCC — lower, -0.0359%
- CC(=O)Oc1cccc2c1C(=O)c1c(OC(C)=O)cc(C(=O)O)cc1C2=O — lower, -3.31%
- CCN(CC)C(=S)S — lower, -7.57%

For `CCOC(=O)C1=C(COCCN)NC(C)=C(C(=O)OC)C1c1ccccc1Cl` (stereo not given), the Potency was “inactive”.
`COc1ccc2nc(NC(=O)Nc3ccccc3)sc2c1` was tested, and the Potency was 721 nM (active).

Point of comparison: `Cc1ncc(C[n+]2csc(CCO)c2C)c(N)n1`, “activity change, negative = inhibition” value -4.52% [at 24.9 µM]. Against it:
- O=C1NCCN1c1ncc([N+](=O)[O-])s1 — higher, 2.5% [at 24.9 µM]

— PubChem BioAssay (NCATS)
